# FUS yeast rescue = qHTS for Suppressors of FUS Proteinopathy: Primary screen using FUS-linked yeast assay; S. cerevisiae FUS-expressing, growth rescue, OD600, 24 h; 390,000 tested, 0.24% active; AID 1347120, 2019; Potency, µM (doses to about 76.6 µM), most hits filed as activators; also: nearly all actives have a fitted effect of over 55% in size
#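 Yeast expressing FUS under galactose induction, OD 0.005 in 2% galactose medium; compounds in a dilution series, 24 h at 30C. Growth rescue by absorbance at 600 nm; CP55940 positive control, DMSO negative.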
# TDP43 rescue = qHTS of TDP-43 Inhibitors; 410,000 tested, 1.8% active; TDP-43 expressing yeast growth rescue, BacTiter-Glo, 24 h; Potency, µM (top dose mostly 46.1 µM), most hits filed as activators; also: nearly all actives have a fitted effect of over 50% in size
#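 Yeast expressing TDP-43 (pregrown in raffinose, seeded at OD600=0.02 in galactose medium) exposed to compounds 24 hr at 30 deg C. Growth read by BacTiter-Glo luminescence; rescue of toxicity appears as increased signal.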
# MmCpn inh = Inhibitors of TCP-1 ring complex (TRiC) of Methanococcus maripaludis (MmCpn): qHTS. Chaperonin Mm-Cpn (Methanococcus maripaludis). purified Mm-Cpn ATPase, ADP Transcreener TR-FRET. Potency, µM (titrated, usually from 76.9 µM), usual class: inhibitors. 330,000 tested, 0.031% active. AID 504842, 2011; also: nearly all actives have a fitted effect of over 80% in size
#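 Quantitative HTS used 25 nM Mm-CPN and 10 uM ATP in magnesium/KCl Tris buffer, pH 7.4, with 1 mM DTT. Hydrolysis ran 30 min at 37°C; ADP was read by HTRF.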
# Abeta yeast res = qHTS for compounds that reverse cellular toxicity of Amyloid beta (A-beta) peptide in yeast: Primary Screen | AID 1347071, 2019 | 410,000 tested, 0.063% active | yeast expressing A-beta42, growth rescue, OD600, 48 h; response scale: 0% DMSO, 100% iron-clioquinol control | Potency, µM (top dose mostly 46.1 µM), actives largely listed as activators; also: nearly all actives have a fitted effect of over 55% in size
#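 Yeast growth medium received pinned compounds, then yeast cells expressing toxic A-beta were added; plates incubated at 30 C for 48 hr. Growth read as absorbance at 600 nm, normalized to DMSO and equimolar FeCl3 plus clioquinol controls.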
# aSyn rescue = qHTS of alpha-syn Inhibitors | Yeast expressing alpha-synuclein, growth rescue, BacTiter-Glo, 24 h | Potency, µM (doses to about 46.1 µM), actives largely listed as activators | 370,000 tested, 0.14% active | AID 652106, 2013; also: nearly all actives have a fitted effect of over 65% in size
#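 Screening used galactose-induced yeast with toxic alpha-synuclein levels, exposed to compound for 24 hr at 30 deg C. Cell growth, read with BacTiter-Glo luminescence, gave the measured signal.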
# ClpP mod = qHTS Assay for Activators of ClpP; purified B. subtilis ClpP, FRET peptide cleavage, 20 min; Potency, µM (doses to about 57.5 µM); 340,000 tested, 1.9% active; AID 651965, 2013; active = well fitted falling curve with a large enough effect; inconclusive = small, poorly fitted or top-dose-only effect; inactive = no such curve, though single readings can be large or run the other way; also: the source files actives as falling curves though it sought activators and does not explain the sign; nearly all actives have a fitted effect of over 65% in size
# Target sequence (P80244 whole entry, looked up): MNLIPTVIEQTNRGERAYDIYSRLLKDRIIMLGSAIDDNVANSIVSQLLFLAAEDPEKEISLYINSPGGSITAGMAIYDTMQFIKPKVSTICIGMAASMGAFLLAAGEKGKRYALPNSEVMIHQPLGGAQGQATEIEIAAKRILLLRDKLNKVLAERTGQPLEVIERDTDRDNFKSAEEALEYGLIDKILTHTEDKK
#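 FRET quenching reversal measured ClpP activation: 10 microg/mL B. subtilis ClpP at pH 8 with the FRET-FV decapeptide, read at 430 nm after 320 nm excitation. The 20-min minus 0-min signal was scaled between DMSO/no-enzyme wells and ADEP (5.8 microM final).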
# A number is an active result; – = inactive; ? = inconclusive; · = not tested or not shown; [ ] = another dose, or the depositor's remark. This is a sample that favours compounds with a hit; in the whole collection about 3.6% have one here. Unless noted, calls follow the shape of the dose curve; as a rule, active = well fitted curve in the direction sought with a large enough effect; inconclusive = small, poorly fitted or top-dose-only effect, or another doubt; inactive = no such curve, though single readings can be large; an effect the other way counts as inactive or inconclusive.
SMILES,FUS yeast rescue,TDP43 rescue,MmCpn inh,Abeta yeast res,aSyn rescue,ClpP mod
C/C(=N\Nc1nc2c(s1)CCCC2)c1ccccc1,?,20µM,–,–,–,–
COc1cc(OC)c2c(C)c(Cl)c(=O)oc2c1,–,–,–[15.4 µM],–,–,2.8µM
COc1cccc(NC(=O)/C(C#N)=C/c2c(C)n(Cc3ccccc3)c3ccccc23)c1,–,–,·,–,·,–
CC(=O)OCCNC(=O)c1cc2ccccc2oc1=O,–,–,–,–,–,25µM
CC(=O)N=c1sc2ccccc2n1C,–,–,–,–,–,–
O=C(Cn1cnc2ccccc2c1=O)N1CCN(Cc2ccc3c(c2)OCO3)CC1,–,–,–,–,–,–
O=C1CS(=O)(=O)C2(C(=O)N(Cc3ccccc3)c3ccccc32)N1c1ccc(F)c(Cl)c1 (centres undefined),–,20µM,·,–,–,–
O=C(Cn1cc(S(=O)(=O)N2CCN(c3ccccc3F)CC2)c2ccccc2c1=O)Nc1cccc(C(F)(F)F)c1,–,–,·,–,·,–
COc1ccc(NC(=O)c2cc(-c3cc(F)ccc3OC(C)C)n[nH]2)c(OC)c1,–,20µM,·,–,–,–
CCN1CCN(C(=S)Nc2cc(C(=O)OC)ccc2C(=O)OC)CC1,–,–,–,–,–,–
COCCCNc1ccn2nc(-c3ccc(Cl)cc3)cc2n1,–,11.2µM,·,–,–,–
O=C(Nc1cccc2ccccc12)c1ccc([N+](=O)[O-])cc1,–,–,–,–,–,–
CC(C)c1nnc(NC(=O)c2nc(SCc3ccc(F)cc3)ncc2Cl)s1,8.9µM,–,·,–,·,–
CCc1ccc(NC(=O)C2CCCN2S(=O)(=O)c2ccc3c(c2)CCCC(=O)N3)cc1 (centres undefined),–,–,·,–,·,–
N/C(=N\OC(=O)C1CCCCC1)c1ccc(Br)cc1,–,?,–,–,–,·
O=C(c1cc(-c2cccc(Cl)c2)nc2ccccc12)N1CCN(c2ccccn2)CC1,–,–,–,–,–,–
CC(=O)c1cccc(NC(=O)N(c2ccccc2)c2ccccc2)c1,–,15.8µM,–,–,–,–
COc1ccccc1N1CCN(C(=O)c2cc(CC(C)C)on2)CC1,–,–,·,–,·,–
O=C(CSCc1ccccc1Cl)Nc1c[nH]c(=O)[nH]c1=O,·,–,–,–,–,28µM
COCc1cc(=O)[nH]c(-c2csc(C)n2)n1,–,–,–,–,–,–
O=C(O)c1ccccc1-c1nc(-c2ccccc2)c(-c2ccccc2)[nH]1,–,–,–,–,–,·
Cc1cc(=O)n2c3ccccc3n(CC(O)CN3CCOCC3)c2c1C#N (centres undefined),–,·,–,–,–,·
O=C(Nc1ccccc1)c1ccc(-c2ccc(Br)cc2)o1,–,13µM,–,–,–,–
OC(c1ccccc1)(c1ccccc1)C1CCN(CCCOc2ccc(Br)cc2)CC1,–,·,·,·,·,·
COc1ccc2cc3cc(C(=O)NCCc4ccccc4)sc3nc2c1Cl,–,–,·,–,·,–
SMILES,FUS yeast rescue,TDP43 rescue,MmCpn inh,Abeta yeast res,aSyn rescue,ClpP mod
CN1CCOc2cc(S(=O)(=O)N3CCN(c4nc(-c5cccs5)nc5ccccc45)CC3)ccc21,·,·,·,·,–,?
COC(=O)c1cc2oc3ccccc3c2n1CC(=O)Nc1cc(OC)cc(OC)c1,–,–,·,–,·,?
COc1ccc(Cn2c(SCc3ccc(C(=O)NCc4ccccc4F)cc3)nc3cccnc32)cc1,–,–,·,–,·,32µM
Cc1cccc(-c2cc(NC(=O)c3ccccc3C)n(-c3ccccc3)n2)c1,–,20µM,·,–,·,–
N#CC1=C(N)N(c2ccccc2)C(c2ccco2)C1(C#N)C#N (centres undefined),–,–,–,–,–,14µM
CC(C)(C)NC(=O)C[n+]1ccc(C(N)=O)cc1,–,–,–,–,35µM,–
CCOc1ccccc1-c1nc(-c2ccncc2)no1,–,18µM,·,–,–,–
